Experimental data taken from the supplement of paper PMC10849652.
About 7,900 targets were measured; listed, in parts, are those with a hit and a random draw of the rest. About 0.6% of all pairs of compound and target were hits. A number with no mark means an inactive call.

Tests used:
Test in all cases: log2 fold change, soluble protein after heating vs DMSO (PISA); higher = thermal stabilisation; K562 cells, 10 uM, 30 min; active = over 0.2 and 3.5 SD of the protein, either way, in both replicates (recomputed)
[1] = compound: CS(=O)(=O)c1ccc(-c2cnc(N)c(C(=O)Nc3ccccc3)n2)cc1
In short: (§1)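 Values are thermal stability changes relative to control samples and are taken from duplicates. They are stated as log2 fold changes. Before quantification by TMTpro 16plex LC-MS/MS with equalised channel sums, K562 cells at 2×10^6 cells/mL were treated with 10 μM compound for 30 min, heated in aliquots for 3 min across 48°C-58°C, pooled, extracted in PBS with 0.5% NP-40 at 4°C, and centrifuged at 21,000xg for 90 min to give the soluble supernatant.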

crizotinib = compound: C[C@@H](Oc1cc(-c2cnn(C3CCNCC3)c2)cnc1N)c1c(Cl)ccc(F)c1Cl [crizotinib]
In short: as §1

[2] = compound: C[C@@H]1COCCN1C2=NC(=NC(=C2)C3(CC3)S(=O)(=O)C)C4=C5C=CNC5=CC=C4
In short: as §1

[3] = compound: C[C@H](C1=CC=C(C=C1)C(=O)NC2=C3C=CNC3=NC=C2)N
In short: as §1

duvelisib = compound: C[C@H](Nc1ncnc2nc[nH]c12)c1cc2cccc(Cl)c2c(=O)n1-c1ccccc1 [duvelisib]
In short: as §1

gandotinib = compound: Cc1cc(Nc2cc(CN3CCOCC3)c3nc(C)c(Cc4ccc(Cl)cc4F)n3n2)n[nH]1 [gandotinib]
In short: as §1

tozasertib = compound: Cc1cc(Nc2cc(N3CCN(C)CC3)nc(Sc3ccc(NC(=O)C4CC4)cc3)n2)n[nH]1 [tozasertib]
In short: as §1

[4] = compound: Cc1cc(SCc2sc(-c3ccc(C(F)(F)F)cc3)nc2C)ccc1OCC(=O)O
In short: as §1

doramapimod = compound: Cc1ccc(-n2nc(C(C)(C)C)cc2NC(=O)Nc2ccc(OCCN3CCOCC3)c3ccccc23)cc1 [doramapimod]
In short: as §1

ispinesib = compound: Cc1ccc(C(=O)N(CCCN)[C@@H](c2nc3cc(Cl)ccc3c(=O)n2Cc2ccccc2)C(C)C)cc1 [ispinesib]
In short: as §1

bafetinib = compound: Cc1ccc(NC(=O)c2ccc(CN3CC[C@H](N(C)C)C3)c(C(F)(F)F)c2)cc1Nc1nccc(-c2cncnc2)n1 [bafetinib]
In short: as §1

[5] = compound: Cc1cccc(CC(=O)N2CCc3c2ccc(-c2cn(C)c4ncnc(N)c24)c3F)n1
In short: as §1

nilotinib = compound: Cc1cn(-c2cc(NC(=O)c3ccc(C)c(Nc4nccc(-c5cccnc5)n4)c3)cc(C(F)(F)F)c2)cn1 [nilotinib]
In short: as §1

[6] = compound: Cc1nc(Nc2n[nH]c3c2CN(C(=O)N[C@H](CN(C)C)c2ccccc2)C3(C)C)c2sccc2n1
In short: as §1

dasatinib = compound: Cc1nc(Nc2ncc(C(=O)Nc3c(C)cccc3Cl)s2)cc(N2CCN(CCO)CC2)n1 [dasatinib]
In short: as §1

[7] = compound: Cc1ncc(-c2ccnc(Nc3ccc(S(C)(=O)=O)cc3)n2)n1C(C)C
In short: as §1

[8] = compound: Cn1cc(-c2ccc3c(c2)CCN3C(=O)Cc2cccc(C(F)(F)F)c2)c2c(N)ncnc21
In short: as §1

[9] = compound: Cn1cc(-c2ccc3nnc(C(F)(F)c4ccc5ncccc5c4)n3n2)cn1
In short: as §1

tipifarnib = compound: Cn1cncc1[C@@](N)(c1ccc(Cl)cc1)c1ccc2c(c1)c(-c1cccc(Cl)c1)cc(=O)n2C [tipifarnib]
In short: as §1

mubritinib = compound: FC(F)(F)c1ccc(/C=C/c2nc(COc3ccc(CCCCn4ccnn4)cc3)co2)cc1 [mubritinib]
In short: as §1

Chain of UniProt Q92871 (Q92871 whole entry, looked up): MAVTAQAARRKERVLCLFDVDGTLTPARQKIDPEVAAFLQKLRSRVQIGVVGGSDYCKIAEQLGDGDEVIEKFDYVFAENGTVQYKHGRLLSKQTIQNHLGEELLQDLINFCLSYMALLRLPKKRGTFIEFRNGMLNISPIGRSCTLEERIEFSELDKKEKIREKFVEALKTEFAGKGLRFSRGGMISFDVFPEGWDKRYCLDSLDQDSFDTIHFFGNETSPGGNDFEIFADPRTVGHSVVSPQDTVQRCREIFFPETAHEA
Chain of UniProt P11216 (P11216 whole entry, looked up): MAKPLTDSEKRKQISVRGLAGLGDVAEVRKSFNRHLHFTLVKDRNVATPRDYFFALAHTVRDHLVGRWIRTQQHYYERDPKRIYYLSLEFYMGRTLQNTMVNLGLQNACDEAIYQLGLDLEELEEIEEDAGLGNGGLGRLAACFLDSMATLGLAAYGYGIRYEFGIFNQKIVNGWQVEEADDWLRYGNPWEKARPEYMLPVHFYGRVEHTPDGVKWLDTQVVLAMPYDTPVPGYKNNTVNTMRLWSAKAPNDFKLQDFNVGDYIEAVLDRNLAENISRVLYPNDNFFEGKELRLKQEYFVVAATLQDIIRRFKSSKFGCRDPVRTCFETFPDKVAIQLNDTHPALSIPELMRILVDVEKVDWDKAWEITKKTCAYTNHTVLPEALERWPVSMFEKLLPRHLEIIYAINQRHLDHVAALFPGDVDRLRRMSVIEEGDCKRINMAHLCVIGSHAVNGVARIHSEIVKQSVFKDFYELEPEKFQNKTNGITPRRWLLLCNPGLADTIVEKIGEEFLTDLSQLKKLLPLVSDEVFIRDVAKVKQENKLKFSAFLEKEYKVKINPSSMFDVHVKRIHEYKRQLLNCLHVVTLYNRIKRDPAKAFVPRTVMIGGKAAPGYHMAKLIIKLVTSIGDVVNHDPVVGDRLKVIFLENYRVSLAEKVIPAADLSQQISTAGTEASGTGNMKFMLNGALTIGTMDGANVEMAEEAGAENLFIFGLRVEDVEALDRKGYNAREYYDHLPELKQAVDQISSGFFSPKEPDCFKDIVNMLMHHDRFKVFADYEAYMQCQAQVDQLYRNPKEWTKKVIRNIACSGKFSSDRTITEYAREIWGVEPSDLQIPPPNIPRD
Chain of UniProt P31321 (P31321 whole entry, looked up): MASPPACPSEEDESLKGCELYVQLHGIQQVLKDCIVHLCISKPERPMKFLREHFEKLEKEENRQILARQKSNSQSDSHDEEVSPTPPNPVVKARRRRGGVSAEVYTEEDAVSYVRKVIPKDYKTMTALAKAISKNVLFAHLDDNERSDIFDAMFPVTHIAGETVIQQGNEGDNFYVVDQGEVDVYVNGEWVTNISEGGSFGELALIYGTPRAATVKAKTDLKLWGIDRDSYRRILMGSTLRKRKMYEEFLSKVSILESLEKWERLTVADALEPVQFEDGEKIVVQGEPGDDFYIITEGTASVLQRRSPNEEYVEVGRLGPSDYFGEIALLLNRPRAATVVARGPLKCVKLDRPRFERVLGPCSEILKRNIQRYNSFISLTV
Chain of UniProt O15355 (O15355 whole entry, looked up): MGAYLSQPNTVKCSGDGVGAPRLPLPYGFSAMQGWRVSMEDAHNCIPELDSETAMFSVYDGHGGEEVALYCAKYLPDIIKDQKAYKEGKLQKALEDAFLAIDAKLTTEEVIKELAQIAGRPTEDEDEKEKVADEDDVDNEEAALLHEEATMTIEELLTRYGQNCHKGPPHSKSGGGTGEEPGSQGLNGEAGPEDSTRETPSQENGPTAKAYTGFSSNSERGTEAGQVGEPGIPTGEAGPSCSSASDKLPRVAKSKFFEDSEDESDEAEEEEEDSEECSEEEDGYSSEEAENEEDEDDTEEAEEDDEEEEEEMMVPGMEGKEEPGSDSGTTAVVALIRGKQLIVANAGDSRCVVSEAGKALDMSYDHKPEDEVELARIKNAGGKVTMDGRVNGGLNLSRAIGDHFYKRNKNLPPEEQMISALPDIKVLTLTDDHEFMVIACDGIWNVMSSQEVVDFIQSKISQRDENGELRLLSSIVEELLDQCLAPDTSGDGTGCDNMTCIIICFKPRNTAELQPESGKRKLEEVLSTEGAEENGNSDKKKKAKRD
Chain of UniProt Q04759 (Q04759 whole entry, looked up): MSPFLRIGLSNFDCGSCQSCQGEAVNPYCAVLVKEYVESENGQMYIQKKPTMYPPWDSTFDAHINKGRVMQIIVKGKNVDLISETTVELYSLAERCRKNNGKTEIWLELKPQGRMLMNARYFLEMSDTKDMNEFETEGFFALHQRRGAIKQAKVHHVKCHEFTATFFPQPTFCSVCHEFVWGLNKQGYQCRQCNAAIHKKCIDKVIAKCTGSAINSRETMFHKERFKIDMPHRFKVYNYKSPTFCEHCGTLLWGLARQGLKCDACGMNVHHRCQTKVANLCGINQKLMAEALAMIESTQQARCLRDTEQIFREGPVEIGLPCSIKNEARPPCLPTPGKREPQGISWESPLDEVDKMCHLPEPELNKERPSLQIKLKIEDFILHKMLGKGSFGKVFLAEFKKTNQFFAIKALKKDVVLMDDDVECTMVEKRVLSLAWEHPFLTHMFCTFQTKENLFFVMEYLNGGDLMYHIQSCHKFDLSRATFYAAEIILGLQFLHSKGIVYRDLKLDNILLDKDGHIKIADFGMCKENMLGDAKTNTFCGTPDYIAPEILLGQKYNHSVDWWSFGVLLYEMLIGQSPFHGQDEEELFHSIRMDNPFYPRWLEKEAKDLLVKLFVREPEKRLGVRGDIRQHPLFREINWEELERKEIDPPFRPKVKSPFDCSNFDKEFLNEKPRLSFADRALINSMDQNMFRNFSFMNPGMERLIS
Chain of UniProt Q8NBL1 (Q8NBL1 whole entry, looked up): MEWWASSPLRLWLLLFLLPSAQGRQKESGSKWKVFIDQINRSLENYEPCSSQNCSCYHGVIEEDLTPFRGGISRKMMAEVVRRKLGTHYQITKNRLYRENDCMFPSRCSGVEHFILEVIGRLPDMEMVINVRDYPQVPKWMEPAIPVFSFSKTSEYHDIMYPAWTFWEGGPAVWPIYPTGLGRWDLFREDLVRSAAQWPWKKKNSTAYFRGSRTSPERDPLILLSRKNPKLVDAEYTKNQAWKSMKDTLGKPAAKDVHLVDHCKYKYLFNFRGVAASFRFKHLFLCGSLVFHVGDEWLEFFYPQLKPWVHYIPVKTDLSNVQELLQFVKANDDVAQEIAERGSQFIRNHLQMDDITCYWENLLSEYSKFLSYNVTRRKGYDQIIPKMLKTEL
Chain of UniProt Q9BRP1 (Q9BRP1 whole entry, looked up): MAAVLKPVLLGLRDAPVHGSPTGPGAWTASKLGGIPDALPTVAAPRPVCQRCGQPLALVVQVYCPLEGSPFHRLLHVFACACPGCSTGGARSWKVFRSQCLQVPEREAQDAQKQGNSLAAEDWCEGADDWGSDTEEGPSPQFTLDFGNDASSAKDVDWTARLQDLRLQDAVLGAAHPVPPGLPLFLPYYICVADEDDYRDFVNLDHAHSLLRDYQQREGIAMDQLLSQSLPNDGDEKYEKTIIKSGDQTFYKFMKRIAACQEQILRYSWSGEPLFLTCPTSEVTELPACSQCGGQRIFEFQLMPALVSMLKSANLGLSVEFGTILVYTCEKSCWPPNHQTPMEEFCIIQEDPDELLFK

Row | Target | log2 fold change [1] | log2 fold change (crizotinib) | log2 fold change [2] | log2 fold change [3] | log2 fold change (duvelisib) | log2 fold change (gandotinib) | log2 fold change (tozasertib) | log2 fold change [4] | log2 fold change (doramapimod) | log2 fold change (ispinesib) | log2 fold change (bafetinib) | log2 fold change [5] | log2 fold change (nilotinib) | log2 fold change [6] | log2 fold change (dasatinib) | log2 fold change [7] | log2 fold change [8] | log2 fold change [9] | log2 fold change (tipifarnib) | log2 fold change (mubritinib)
1 | PYGB (UniProt P11216) | -0.305 (active) | -0.057 | 0.015 | 0.107 | 0.026 | -0.045 | -0.04 | -0.002 | -0.005 | 0.013 | -0.317 (active) | 0 | -0.358 (active) | 0.02 | -0.042 | -0.032 | 0.026 | -0.007 | 0.035 | 0.014
2 | PRKAR1B (UniProt P31321) | 0.137 | 0.132 | 0.071 | 0.123 | 0.199 | 0.095 | 0.136 | -0.011 | -0.03 | -0.072 | 0.132 | -0.015 | 0.062 | 0.012 | -0.013 | 0.097 | 0.018 | 0.126 | 0.147 | -0.286
3 | PRKACA (UniProt P17612) | 0.009 | -0.088 | 0.046 | 0.043 | -0.02 | -0.105 | -0.014 | 0.112 | 0.019 | 0.053 | -0.044 | 0.107 | -0.038 | 0.71 (active) | -0.107 | -0.051 | 0.01 | -0.117 | -0.036 | 0.066
4 | PRKCQ (UniProt Q04759) | 0.021 | -0.238 | 0.037 | -0.374 (active) | 0.022 | -0.165 | -0.033 | 0.023 | 0.038 | -0.106 | -0.027 | 0.024 | -0.051 | -0.821 (active) | -0.171 | 0.003 | 0.069 | 0.031 | -0.134 | 0.12
5 | PDCD2L (UniProt Q9BRP1) | -0.059 | -0.048 | -0.083 | 0.068 | 0.053 | 0.225 | -0.007 | 0.097 | -0.058 | 0.062 | 0.026 | 0.077 | -0.137 | 0.035 | -0.122 | -0.062 | -0.022 | 0.015 | -0.13 | 0.018
6 | POLR2B (UniProt P30876) | 0.041 | 0.032 | 0.023 | 0.18 | 0.025 | 0.26 (active) | -0.014 | 0.03 | -0.014 | -0.048 | 0.024 | -0.005 | 0.079 | 0.054 | -0.055 | 0.324 (active) | -0.054 | -0.006 | -0.029 | -0.014
7 | PMM1 (UniProt Q92871) | 0.051 | 0.008 | 0.032 | 0.019 | 0.07 | -0.075 | -0.114 | -0.011 | 0.027 | 0.026 | -0.2 | 0.022 | -0.606 (active) | -0.152 | -0.027 | 0.003 | 0.05 | 0.025 | 0.134 | 0.066
8 | PPM1G (UniProt O15355) | 0.114 | -0.028 | 0.045 | -0.083 | 0.044 | -0.026 | 0.081 | 0.171 | -0.008 | -0.055 | 0.001 | 0.048 | -0.041 | -0.05 | -0.097 | 0 | 0.096 | 0.117 | -0.133 | 0.105
9 | POGLUT1 (UniProt Q8NBL1) | 0.064 | 0.059 | 0 | 0.241 | -0.021 | -0.011 | 0.004 | 0.037 | 0.029 | 0.087 | 0.009 | 0.122 | -0.001 | 0.03 | 0.024 | -0.049 | -0.022 | -0.073 | 0.048 | -0.046
